Out of some 18,000 compounds screened, fewer than 10 showed an effect of 50% or more. A selection follows.

In this assay the test system is Pseudomonas aeruginosa. In words: Antibacterial activity against Pseudomonas aeruginosa PAO397 [PAO1 d(mexAB-oprM) d(mexCD-oprJ) d(mexEF-oprN) d(mexJKL) d(mexXY) d(opmH)] (CO-ADD:GN_211); MIC in CAMBH media using NBS plates, by OD(600). It counts as functional. The following applies: Concentration 300 ug.mL-1, ASSAY_TEST Inhibition of Bacterial Growth, detection method Absorption (OD600), MEDIA CAMHB, plate type 384well, CORNING #3640, time 18 hr.
One may read the Inhibition as the change of the read-out against control, counted positive when it falls. Take `O=C(NC(C1CCNCC1)[C@H]1C[C@H](O)C1)C1(CO)CC1` (some centres undefined): the Inhibition amounted to 10.73%.
Turning to `CO[C@H]1CNCC1NC(=O)Cc1ccc(F)cc1F` (some centres undefined), the Inhibition is given as 11.48%.
The figure for `COc1ccc(C(=O)NCc2ccccn2)cc1F` is -44.49%; for `CN(Cc1ccccc1)C(=O)NC1CCCCNC1=O` (centres undefined) it is -2.06%; for `NC1CC(c2cc(NCC[C@H]3CCCN3)ncn2)C1` (some centres undefined) it is 15.98%.
`Cn1nc(C(=O)NCc2cc(Cl)ccn2)ccc1=O`: the Inhibition was -9.69%.
On to `COc1cc(CCCN)cc(OC)c1O`, for which the Inhibition is given as 4.59%.
To `Cc1sc(S(N)(=O)=O)cc1N` belongs 7.68%; to `CN1CC[C@H]2CN(C(=O)CCCc3cn[nH]c3)C[C@H]21`, -2.24%; to `CCOCC(=O)N1C[C@H](CO)C[C@H](CN2CCCC2)C1`, -0.69%.
To `CC(C#N)CNC(=O)c1c(O)cc(F)cc1F` (centres undefined) belongs 13.91%; to `COc1ccc(CNC(=O)C2=COCCO2)cc1OC`, 2.02%; to `NC(=O)NC(=O)CCNS(=O)(=O)c1ccccc1Cl`, 13.15%.
`CC1CCCN(Cc2cc(=O)n(C)c(=O)n2C)C1` (centres undefined): the Inhibition is on record as 8.23%.
Turning to `COc1ccc(CNc2ccncc2F)cc1C#N`, the Inhibition is given as -8.23%.
As to `CCC[C@H]1CN(C(=O)c2csc(NC)n2)C[C@@H]1N`, the Inhibition stood at 2.64%.
For the compound `CCc1cccc(S(=O)(=O)N2CC[C@H](N)C2)c1`, the Inhibition is -15.97%.
Turning to `COc1cc(F)c(S(=O)(=O)N(C)CC(N)=O)cc1OC`, the Inhibition is 33.48%.
In the case of `OC(CNc1ncc(Cl)cc1F)CN1CCOCC1` (centres undefined), the Inhibition was determined as 11.06%.
The figure for `Cc1nn(C)c(C)c1CCC(=O)NC1CCCNC1=O` (centres undefined) is 6.16%; for `CCC(C)NC(=O)N1CCCN(C2CC2)CC1` (centres undefined) it is 16.96%; for `CCc1nnc(NCCS(=O)(=O)N(C)C)o1` it is -4.82%.
To `CSc1ncccc1C(=O)N1CCCC(C)(C#N)C1` (centres undefined) belongs -17.22%.
`NC1CCN(S(=O)(=O)C2CC2)CC1`: the Inhibition was 17.98%.
The figure for `Cn1c(N)nc2cc(F)ccc21` is -7.38%; for `CC1(C)Cc2cccc(OCCN)c2O1` it is -35.66%; for `CNC(=O)c1nc(-c2ccc(C(F)(F)F)cc2)no1` it is 32.14%.
To `Cn1nc(C(F)(F)F)c(Cl)c1C(=O)N[C@@H]1CCNC1` belongs 31.11%.
To `c1ccc2[nH]c(NCC3CCCO3)nc2c1` (centres undefined) belongs -27.33%; to `COc1ccc(-c2cncc(N)c2)cc1CO`, -5.49%.
In the case of `Cc1ncccc1CN1CCCCC1(C)C(N)=O` (centres undefined), the Inhibition was -20.64%.
To `CC(C)(C)SCC(=O)Nc1ccc(CS(N)(=O)=O)cc1` belongs -2.55%; to `CN(c1ccc(O)cc1)S(=O)(=O)c1ccco1`, -8.79%.
Consider `O=C1CCC(=O)N1CCSc1ccc2ccccc2n1`, for which the Inhibition came to -6.71%.
For the compound `CN(C)c1ncccc1CNC(=O)COCC1CC1`, the Inhibition was -2.02%.
For `Cc1cc(=O)n(C)cc1NC(=O)CCc1ccccn1`, the Inhibition was 1.98%.
Regarding `NC1CC(=O)c2ccccc21` (centres undefined), the Inhibition is reported as 4.06%.
For `CC(=O)NC(C(=O)Nc1cccc(C)n1)C(C)C` (centres undefined), the Inhibition is reported as -8.54%.
For `CN1CCOC(C(=O)Nc2ncc(Cl)s2)C1` (centres undefined), the Inhibition is on record as -8.17%.
The figure for `OCCCNc1cccc(Cl)c1-n1cccn1` is -33.42%; for `CN(c1ccccc1C(N)=O)S(=O)(=O)c1cccs1` it is -71.82%; for `CC(C)CC(NCCS(C)(=O)=O)c1ccccn1` (centres undefined) it is 6.01%.
The figure for `Cc1ccccc1CN1CCCN(CCC(N)=O)CC1` is -4.93%; for `Cn1ccnc1SCCNCC1(O)CNCCOC1` (centres undefined) it is 1.72%; for `Cc1cccc(CNCCS(=O)(=O)N2CCOCC2)c1` it is -1.09%.
Turning to `COc1c(CNC(=O)c2cccs2)c(C)nn1C`, the Inhibition worked out at -17.79%.
The figure for `COc1ccc(Br)c(S(=O)(=O)N(C)C)c1` is -20.8%; for `Cc1ccc(CC(=O)N2CCC[C@H]2CO)cc1O` it is 9.81%.
To `NCC1CCCOC1` (centres undefined) belongs 10.08%.
As for `CCc1nnc(NC2CCOC3(CCOCC3)C2)o1` (centres undefined), the Inhibition is 8.44%.
Regarding `O=C1CC(N2CCN(Cc3ccccc3)CC2)C(=O)N1` (centres undefined), the Inhibition is recorded as -12.59%.
The figure for `COc1cc(F)c(C(=O)N[C@@H]2CCNC[C@H]2O)c(F)c1` is 19.43%; for `CCCNC(=O)C1CCN(c2ncccc2C#N)CC1` it is -18.27%; for `COc1ccc(C(N)c2ccncc2)cc1` (centres undefined) it is -28.12%.
As for `N#Cc1ccc(CN)cc1F`, the Inhibition is recorded as 2.48%.
In the case of `O=C(Cn1cc(Br)cn1)NC1CCc2nccn2C1` (centres undefined), the Inhibition was -4.73%.
To `CC(=O)NC1CCN(Cc2ccc(F)c(F)c2)CC1` belongs -27.6%; to `CC(C)CC(=O)NCc1ccnc(N2CCCC2)c1`, -20.17%.
The figure for `NS(=O)(=O)CC1CCCN1CCSc1ccccc1` (centres undefined) is -5.99%.
To `NCC(=O)Nc1ccc2c(c1)CCC2` belongs -42.19%; to `CS(=O)(=O)N1CCCC(C(=O)Nc2cccnc2O)C1` (centres undefined), 14.72%.
On to `c1cnc2cc(-c3nc(C4CCOC4)no3)nn2c1` (centres undefined), for which the Inhibition is 18.33%.
To `CC(C)(C)C(=O)Nc1ccc(N2CCNC(=O)C2)cc1` belongs 7.8%; to `COc1cccc(CN(C)CCN(C)C)c1OC`, 12.2%.
The figure for `NCc1nc2c(s1)CCCC2` is -13.62%; for `CC(C)NC(=O)CNC(=O)c1cc2cc(F)ccc2[nH]1` it is -6.73%.
Turning to `CN(C)C1(CNC(=O)c2cn[nH]c2)CCOCC1`, the Inhibition was -13.75%.
To `COc1ccc(Cl)cc1NC(=O)N[C@@H]1CNCC[C@H]1O` belongs -35.77%; to `CC1(C)CN(CC(O)C(F)(F)F)CCO1` (centres undefined), 7.85%.

Source of the values: ChEMBL document CHEMBL4513160, “CO-ADD screening of MMV (CH) - Small Polar Library”.
